PubChem BioAssay AID1159580 (chemical genetic matrix, 2015)
Several values for one entry are separate records, joined by “and”; a condition that tells them apart may be missing. Equal values may be shown once. Hit rate of the full screen: of about 5,500 compounds, about 2,000 (36%) were called active. Another 18% or so got no clear call; they are omitted. Cut-off read from the data, not from the text of the source: active = normalized growth mostly below about 0.91 (no sharp cut-off); inconclusive = no clear call, values can overlap the other calls; inactive = mostly above about 0.92. The list shows a part of the results.

Assay: chemical genetic growth profiling, strain panel (AID 1159580);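 note: tested at 20 µM; growth read once vehicle control cultures reached saturation at 30 °C; 1 = growth at the plate median or of vehicle wells; lower values mean less growth of the strain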
Settings: S. cerevisiae deletion strains, growth OD

Measured: normalized growth

CC(=O)O[C@H]1C[C@@H](OC(C)=O)C(C)(C)C2C[C@@H](OC(C)=O)[C@]3(C)C(CC[C@@]4(C)[C@H](c5ccoc5)OC(=O)[C@H]5O[C@]543)[C@]21C (some centres not stated)
inactive: locus YAL021C, strain ccr4, active compounds read low 0.993 | locus YAL026C, strain drs2, active compounds read low 0.984 | locus YAL030W, strain snc1, active compounds read low 0.993 | locus YBL061C, strain skt5, active compounds read low 0.993 | locus YBR009C, strain hhf1, active compounds read low 1.02 | locus YBR021W, strain FUR4, active compounds read low 0.969 | locus YBR023C, strain chs3, active compounds read low 0.996 | locus YBR171W, strain sec66, active compounds read low 0.991 | locus YBR229C, strain ROT2, active compounds read low 0.992 | locus YBR231C, strain swc5, active compounds read low 1.01 | locus YBR279W, strain paf1, active compounds read low 1 | locus YCL011C, strain gbp2, active compounds read low 1 | locus YCL016C, strain dcc1, active compounds read low 0.992 | locus YCL029C, strain bik1, active compounds read low 1.01 | locus YCL061C, strain MRC1, active compounds read low 1 | locus YCL069W, strain vba3, active compounds read low 0.999 | locus YCR088W, strain abp1, active compounds read low 1 | locus YDL005C, strain med2, active compounds read low 0.993 | locus YDL035C, strain GPR1, active compounds read low 1.02 | locus YDL040C, strain nat1, active compounds read low 0.999 | locus YDL074C, strain BRE1, active compounds read low 1.01 | locus YDL101C, strain DUN1, active compounds read low 0.991 | locus YDL134C, strain PPH21, active compounds read low 0.994 | locus YDL185W, strain tfp1, active compounds read low 1 | locus YDL192W, strain arf1, active compounds read low 1.01 | locus YDR001C, strain nth1, active compounds read low 0.976 | locus YDR069C, strain doa4, active compounds read low 0.975 | locus YDR101C, strain arx1, active compounds read low 1.02 | locus YDR137W, strain rgp1, active compounds read low 0.963 | locus YDR159W, strain sac3, active compounds read low 0.96 | locus YDR162C, strain NBP2, active compounds read low 1.02 | locus YDR195W, strain ref2 0.954 | locus YDR297W, strain sur2, active compounds read low 0.998 | locus YDR318W, strain mcm21, active compounds read low 1.01 | locus YDR334W, strain swr1, active compounds read low 0.971 | locus YDR335W, strain msn5, active compounds read low 0.993 | locus YDR388W, active compounds read low 0.999 | locus YDR392W, strain spt3, active compounds read low 0.989 | locus YDR502C, strain sam2, active compounds read low 0.998 | locus YEL003W, strain gim4, active compounds read low 0.988 | locus YEL037C, strain rad23, active compounds read low 0.994 | locus YEL061C, strain CIN8 (second series), active compounds read low 0.991 | locus YEL061C, strain CIN8, active compounds read low 1.02 | locus YER015W, strain faa2, active compounds read low 1 | locus YER016W, strain bim1, active compounds read low 0.993 | locus YER110C, active compounds read low 1 | locus YER111C, strain swi4, active compounds read low 0.988 | locus YER155C, strain BEM2 (second series), active compounds read low 0.996 | locus YER155C, strain BEM2, active compounds read low 1 | locus YER167W, strain BCK2, active compounds read low 0.998 | locus YFR010W, strain ubp6, active compounds read low 0.973 | locus YGL078C, strain dbp3, active compounds read low 0.997 | locus YGL086W, strain mad1, active compounds read low 1.02 | locus YGL167C, strain pmr1, active compounds read low 0.987 | locus YGL173C, strain kem1, active compounds read low 0.999 | locus YGL227W, strain vid30, active compounds read low 1.01 | locus YGL240W, strain doc1, active compounds read low 0.999 | locus YGL248W, strain PDE1, active compounds read low 0.99 | locus YGL253W, strain hxk2, active compounds read low 0.995 | locus YGR078C, strain PAC10, active compounds read low 0.991 | locus YGR135W, strain pre9, active compounds read low 0.979 | locus YGR252W, strain gcn5, active compounds read low 0.966 | locus YHR013C, strain ard1, active compounds read low 0.987 | locus YHR027C, strain rpn1, active compounds read low 0.968 | locus YHR030C, strain SLT2, active compounds read low 0.978 | locus YHR079C, strain IRE1 (second series), active compounds read low 0.989 | locus YHR079C, strain IRE1, active compounds read low 0.984 | locus YHR094C, strain hxt1, active compounds read low 1.01 | locus YHR129C, strain ARP1, active compounds read low 1.02 | locus YHR142W, strain chs7, active compounds read low 1 | locus YHR200W, strain rpn10, active compounds read low 0.995 | locus YIL066C, strain RNR3, active compounds read low 1.01 | locus YIL073C, strain SPO22, active compounds read low 0.989 | locus YIL125W, strain kgd1, active compounds read low 0.996 | locus YIR030C, strain dcg1, active compounds read low 1 | locus YJL092W, strain hpr5, active compounds read low 1.01 | locus YJL095W, strain BCK1 (second series), active compounds read low 0.995 | locus YJL095W, strain BCK1, active compounds read low 1.02 and 0.984 | locus YJL115W, strain asf1, active compounds read low 0.974 | locus YJL129C, strain trk1, active compounds read low 0.979 | locus YJL134W, strain LCB3, active compounds read low 1.02 | locus YJL154C, strain vps35, active compounds read low 0.98 | locus YJL164C, strain tpk1, active compounds read low 0.997 | locus YJL166W, strain qcr8, active compounds read low 1.03 | locus YJL168C, strain set2, active compounds read low 0.999 | locus YJL187C, strain SWE1 (second series), active compounds read low 0.989 | locus YJL187C, strain SWE1, active compounds read low 0.999 | locus YJR043C, strain POL32, active compounds read low 1.02 | locus YJR066W, strain TOR1, active compounds read low 0.932 | locus YKL009W, strain mrt4, active compounds read low 1 | locus YKL068W, active compounds read low 1.01 | locus YKL160W, strain elf1, active compounds read low 1 | locus YKL190W, strain CNB1, active compounds read low 1.01 | locus YKR001C, strain vps1, active compounds read low 1 | locus YKR026C, strain gcn3, active compounds read low 0.995 | locus YKR091W, strain srl3, active compounds read low 0.989 | locus YLL001W, strain dnm1, active compounds read low 0.988 | locus YLL026W, active compounds read low 0.997 | locus YLL041C, strain sdh2, active compounds read low 0.987 | locus YLR027C, strain aat2, active compounds read low 1.01 | locus YLR039C, strain RIC1, active compounds read low 0.981 | locus YLR058C, strain SHM2, active compounds read low 1.01 | locus YLR102C, strain apc9, active compounds read low 0.999 | locus YLR113W, strain HOG1, active compounds read low 1.03 | locus YLR221C, strain rsa3, active compounds read low 0.995 | locus YLR258W, strain gsy2, active compounds read low 0.998 | locus YLR262C, strain YPT6 (second series), active compounds read low 0.969 | locus YLR262C, strain YPT6, active compounds read low 0.974 | locus YLR268W, strain sec22, active compounds read low 1 | locus YLR320W, strain mms22, active compounds read low 1.02 | locus YLR330W, strain CHS5, active compounds read low 1.01 | locus YLR342W, strain FKS1, active compounds read low 1 | locus YLR357W, strain rsc2, active compounds read low 0.997 | locus YLR370C, strain arc18, active compounds read low 0.995 | locus YLR371W, strain rom2, active compounds read low 1 | locus YLR384C, strain iki3, active compounds read low 1.01 | locus YLR418C, strain cdc73, active compounds read low 0.996 | locus YML016C, strain PPZ1, active compounds read low 1.01 | locus YML032C, strain rad52, active compounds read low 1 | locus YML120C, strain ndi1, active compounds read low 0.995 | locus YML124C, strain tub3, active compounds read low 1 | locus YMR058W, strain fet3, active compounds read low 0.985 | locus YMR078C, strain ctf18, active compounds read low 0.989 | locus YMR125W, strain sto1, active compounds read low 0.983 | locus YMR129W, active compounds read low 0.994 | locus YMR205C, strain PFK2, active compounds read low 0.988 | locus YMR223W, strain ubp8, active compounds read low 0.996 | locus YMR231W, strain pep5, active compounds read low 0.981 | locus YMR307W, strain GAS1, active compounds read low 0.895 | locus YNL067W, strain RPL9B, active compounds read low 1.01 | locus YNL071W, strain lat1, active compounds read low 0.992 | locus YNL128W, strain TEP1, active compounds read low 1.02 | locus YNL153C, strain GIM3, active compounds read low 1.02 | locus YNL183C, strain NPR1, active compounds read low 0.93 | locus YNL209W, strain ssb2, active compounds read low 0.995 | locus YNL233W, strain BNI4, active compounds read low 0.974 | locus YNL248C, strain rpa49, active compounds read low 0.971 | locus YNL250W, strain rad50, active compounds read low 0.98 | locus YNL271C, strain bni1, active compounds read low 1 | locus YNL298W, strain CLA4, active compounds read low 1.01 | locus YNL307C, strain MCK1, active compounds read low 0.986 | locus YNL322C, strain KRE1 (second series), active compounds read low 0.999 | locus YNR049C, strain mso1, active compounds read low 0.991 | locus YNR052C, strain pop2, active compounds read low 0.996 | locus YOL012C, strain htz1 1 | locus YOL147C, strain pex11, active compounds read low 0.999 | locus YOR001W, strain rrp6, active compounds read low 0.979 | locus YOR061W, strain CKA2, active compounds read low 0.997 | locus YOR069W, strain VPS5, active compounds read low 0.991 | locus YOR070C, strain gyp1, active compounds read low 0.986 | locus YOR080W, strain dia2, active compounds read low 0.997 | locus YOR083W, strain WHI5, active compounds read low 1 | locus YOR106W, strain vam3, active compounds read low 0.983 | locus YOR136W, strain idh2, active compounds read low 0.996 | locus YOR144C, strain elg1, active compounds read low 1 | locus YOR184W, strain ser1, active compounds read low 1 | locus YOR231W, strain MKK1, active compounds read low 0.987 | locus YOR265W, strain rbl2, active compounds read low 0.989 | locus YOR270C, strain vph1, active compounds read low 0.858 | locus YOR290C, strain snf2, active compounds read low 0.994 | locus YOR316C, strain cot1, active compounds read low 0.999 | locus YPL051W, strain arl3, active compounds read low 1 | locus YPL055C, strain LGE1, active compounds read low 1.02 | locus YPL078C, strain atp4, active compounds read low 1.01 | locus YPL106C, strain sse1, active compounds read low 1.05 | locus YPL240C, strain hsp82, active compounds read low 0.994 | locus YPL256C, strain CLN2, active compounds read low 0.989 | locus YPR119W, strain clb2, active compounds read low 1.01 | locus YPR141C, strain kar3, active compounds read low 0.996 | locus YPR163C, strain tif3, active compounds read low 1 | locus YPR167C, strain met16, active compounds read low 1 | strain wtn01, active compounds read low 1
